Most compounds without a hit are left out; they make up all but 5.7% or so of the library.
DAX1 inh-1: inhibits human nuclear receptor DAX1 | HEK293 Gal4-DAX1 luciferase reporter, luminescence | inhibition, % at 6.75 µM | actives 0.99% (n = 340,000) | AID 504766;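 active means inhibition above the mean over all tested compounds plus 3 SD, cut at about 4.2% in these data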;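 further: inhibition shows as a rise in luminescence from relieved DAX1 repression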
Target sequence (P51843 207-470 limits assumed): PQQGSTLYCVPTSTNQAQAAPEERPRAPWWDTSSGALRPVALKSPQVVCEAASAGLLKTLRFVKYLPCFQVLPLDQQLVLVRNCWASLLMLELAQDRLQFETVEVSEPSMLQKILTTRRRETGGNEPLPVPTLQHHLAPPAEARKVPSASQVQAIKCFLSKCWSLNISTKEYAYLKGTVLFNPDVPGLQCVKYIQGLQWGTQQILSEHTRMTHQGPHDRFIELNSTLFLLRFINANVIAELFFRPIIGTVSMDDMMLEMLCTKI
ssDAF12 agonist: activates DAF-12 receptor from parasite S. stercoralis; HEK293 ssDAF-12/GRIP1 lit1-tk-luc reporter, luminescence; % of 3 µM dafachronic acid response; activation, % at 6.8 µM; actives 1% (n = 370,000); AID 652126;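 active means activation above the mean over all tested compounds plus 3 SD, cut at about 0.9% in these data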
DAX1 inh-2: blocks DAX1 repression of SF-1 activated StAR promoter; inhibition, % at 6.8 µM; HEK293T StAR-luciferase reporter, SF-1/DAX-1 repression relief; actives 1.1% (n = 370,000);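 active means inhibition above the mean over all tested compounds plus 3 SD, cut at about 3.6% in these data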;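 further: higher inhibition means more luminescence from relief of DAX-1 repression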
hcDAF12 agonist: activators of H. contortus DAF-12 nuclear receptor; activation, % at 6.8 µM; actives 1.4% (n = 370,000); HEK293 hcDAF-12 lit1-tk-luc reporter, luminescence; 0% DMSO, 100% Δ7-dafachronic acid;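 active means activation above the mean of all tested compounds plus 3 SD, cut at about 5.5% in these data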
hgDAF-12 ag: agonists of H. glycines DAF-12 nuclear receptor. AID 687014. HEK293 GAL4-hgDAF12 UAS-luciferase reporter, agonist luminescence; normalized to butyrate control. activation, % at 6.8 µM. actives 1.8% (n = 370,000);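 active means activation above a cutoff set at the mean of all screened compounds plus 3 SD, cut at about 10% in these data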
AHR act: activates the human aryl hydrocarbon receptor | AHR-responsive luciferase reporter cells, luminescence | activation, % at 5 µM | actives 2.5% (n = 320,000) | AID 2796; in the data active means activation above about 47%
Large screens that a line does not name were inactive.

COc1ccc(Br)cc1C(=O)NC(=S)Nc1ccc(CN2CCOCC2)cc1	none
COCCCNCCOCCOc1ccc(C)cc1Br	hcDAF12 agonist 5.7
Cc1ccc(NC(=O)C(=O)NCC2CCCO2)cc1C (configuration not stated)	DAX1 inh-1 5.8
O=C(CN1C(=O)CCC1=O)NC(=O)NC1CCCC1	DAX1 inh-1 4.6
CCOC(=O)C(=CNc1ccc(NC2=NCC(C)(C)S2)cc1)C(=O)OCC	none
COc1cccc2c1C(=O)CC2NC(=O)C(F)(F)F (configuration not stated)	none
Cc1cccc(N/C=C/C(=C(C#N)C#N)N(C)C)c1	AHR act 48.2
CCN(CC)C(=O)Cn1c(=O)n(-c2ccccc2)c(=O)c2c3c(sc21)CCC3	none
Cn1c(=O)oc2cc(S(=O)(=O)N3CCN(c4ccccc4)CC3)ccc21	ssDAF12 agonist 2.6
Cc1ccc(-n2c(-c3c(-c4ccccc4)noc3C)n[nH]c2=S)cc1	none
COC(=O)c1c(-c2ccccc2)noc1-c1ccccc1	AHR act 53 (no result: DAX1 inh-1)
CN(NC1OC(=O)c2ccccc21)c1ccccc1[N+](=O)[O-] (configuration not stated)	DAX1 inh-1 8.0
CC(C)Oc1cccc(NC(=O)C2(C)CCCN(C)C2)c1 (configuration not stated)	none (no result: DAX1 inh-1, AHR act)
COc1cc(N/C(N)=N/c2nc(C)cc(C)n2)cc(OC)c1	AHR act 65
CCN(C(=O)CCN1C(=O)c2ccccc2S1(=O)=O)c1ccccc1	none
COC(=O)[C@H](CC(C)C)N(Cc1cn(Cc2ccccc2)nn1)S(=O)(=O)c1ccc(F)cc1Br	none (no result: DAX1 inh-1, AHR act)
CCCCNc1nc(N(C)c2ccccc2)nc(-n2ccnc2)n1	AHR act 61
c1ccc(N=NN2CCOCC2)cc1	none (no result: AHR act)
CC(=O)Nc1nc(-c2ccc3c(c2)OCO3)cs1	hgDAF-12 ag 12
CCOc1ccc2nc(Cl)c(C3CC(c4ccco4)=NN3S(=O)(=O)c3ccccc3)cc2c1 (configuration not stated)	ssDAF12 agonist 1.4
CCCCNC(=O)c1c(O)c2cccc3c2n(c1=O)CCC3	none
COC(=O)c1c(C)[nH]c(C(=O)CN2C(=O)C3CC=CCC3C2=O)c1C (configuration not stated)	none
CN(C)N1C(N)=C(C#N)C(c2cccs2)C2=C1CC(C)(C)CC2=O (configuration not stated)	ssDAF12 agonist 2.0 (no result: DAX1 inh-1)
CCN(CC(=O)Nc1ccccc1SC)Cc1nc2ccccc2c(=O)[nH]1	DAX1 inh-1 5.0
CCCN1Cc2cccc(C(=O)Nc3ccc4c(c3)OCCO4)c2C1=O	DAX1 inh-1 4.6
CCOCC(=O)Nc1cc(C(=O)Nc2cccc(C)c2C)ccc1Cl	none
COc1ccccc1NC(=O)/C=C/c1cc([N+](=O)[O-])ccc1OC(F)F	AHR act 49
COc1ccc(C2=CN3CCCCC3CC2=O)cc1OC (configuration not stated)	none
CC(NC(=O)c1ccc(CS(C)(=O)=O)cc1)c1ccc(-c2ccccc2)cc1 (configuration not stated)	none
CCCCCCC(=O)Nc1nc(C)c(-c2csc(Nc3ccc(Cl)cc3)n2)s1	AHR act 62 (no result: ssDAF12 agonist, DAX1 inh-2, hcDAF12 agonist, hgDAF-12 ag)
CCN1CCN(CCCNC(=O)C2CCN(c3nnc(-n4cccc4)s3)CC2)CC1	none
CN1c2ccccc2C(C)(C)C12CC(c1ccc(Cl)c(S(=O)(=O)N3CCCC3)c1)=NO2 (configuration not stated)	none (no result: DAX1 inh-1, ssDAF12 agonist, DAX1 inh-2, hcDAF12 agonist, hgDAF-12 ag)
CCc1ccc2nc(Nc3nc(COC)cc(=O)[nH]3)nc(C)c2c1	none
O=C(NCCC1=CCCCC1)C1CCN(c2nc3ccccc3o2)CC1	none
CC1CCC/C(=C\Nc2ccc(O)cc2)C1=O (configuration not stated)	none
O=C(NNC(=O)C12CC3CC(CC(O)(C3)C1)C2)c1csc(N2CCOCC2)n1	none
Cc1c(NC2=C(Cl)C(=O)N(c3ccccc3)C2=O)c(=O)n(-c2ccccc2)n1C	none
Cc1ccc(O)c(Nc2ncnc3ccc([N+](=O)[O-])cc23)c1	AHR act 50.4
COc1cc(C(=O)NC2CCN(C)CC2)ccc1Nc1ncc2c(n1)N(Cc1ccccc1)CCC(=O)N2C	DAX1 inh-1 7.8 (no result: AHR act)
COc1cccc(NC(=O)c2csc3c2CCCC3)c1	hgDAF-12 ag 11

Source: PubChem BioAssay (The Scripps Research Institute Molecular Screening Center)
